# Hit rate of the full screen: of about 5,500 compounds, about 2,000 (36%) were called active. About 18% were inconclusive and are not listed. This is one part of the list. Values without a mark were called inactive. Cut-off read from the data, not from the text of the source: active = normalized growth mostly below about 0.91 (no sharp cut-off); inconclusive = no clear call, values can overlap the other calls; inactive = mostly above about 0.92.
# Assay: chemical genetic growth profiling, strain panel (AID 1159580);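 note: tested at 20 µM; growth read once vehicle control cultures reached saturation at 30 °C; 1 = growth at the plate median or of vehicle wells; lower values mean less growth of the strain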
# Details: growth OD
smiles,measurement,setting,value
CC[C@@H](C(=O)O)[C@@H]1O[C@@H]([C@@H](C)[C@H](O)[C@H](C)C(=O)[C@H](CC)[C@H]2O[C@]3(C=C[C@@H](O)[C@]4(CC[C@@](C)(C5CC[C@](O)(CC)[C@H](C)O5)O4)O3)[C@H](C)C[C@@H]2C)[C@@H](C)C[C@H]1C (stereo partly specified),normalized growth,"S. cerevisiae deletion strains, locus YAL013W, strain DEP1, active compounds read low",0.858 (active)
same,normalized growth,"S. cerevisiae deletion strains, locus YBR021W, strain FUR4, active compounds read low",0.168 (active)
same,normalized growth,"S. cerevisiae deletion strains, locus YBR229C, strain ROT2, active compounds read low",0.405 (active)
same,normalized growth,"S. cerevisiae deletion strains, locus YCL029C, strain bik1, active compounds read low",0.559 (active)
same,normalized growth,"S. cerevisiae deletion strains, locus YDL035C, strain GPR1, active compounds read low",0.478 (active)
same,normalized growth,"S. cerevisiae deletion strains, locus YDL074C, strain BRE1, active compounds read low",0.412 (active)
same,normalized growth,"S. cerevisiae deletion strains, locus YDL101C, strain DUN1, active compounds read low",0.214 (active)
same,normalized growth,"S. cerevisiae deletion strains, locus YDL134C, strain PPH21, active compounds read low",0.313 (active)
same,normalized growth,"S. cerevisiae deletion strains, locus YDL185W, strain tfp1, active compounds read low",0.993
same,normalized growth,"S. cerevisiae deletion strains, locus YDL192W, strain arf1, active compounds read low",0.0725 (active)
same,normalized growth,"S. cerevisiae deletion strains, locus YDR101C, strain arx1, active compounds read low",0.569 (active)
same,normalized growth,"S. cerevisiae deletion strains, locus YDR150W, strain NUM1, active compounds read low",0.426 (active)
same,normalized growth,"S. cerevisiae deletion strains, locus YDR162C, strain NBP2, active compounds read low",0.0697 (active)
same,normalized growth,"S. cerevisiae deletion strains, locus YDR318W, strain mcm21, active compounds read low",0.224 (active)
same,normalized growth,"S. cerevisiae deletion strains, locus YDR388W, active compounds read low",0.117 (active)
same,normalized growth,"S. cerevisiae deletion strains, locus YDR502C, strain sam2, active compounds read low",0.317 (active)
same,normalized growth,"S. cerevisiae deletion strains, locus YEL061C, strain CIN8, active compounds read low",0.724 (active)
same,normalized growth,"S. cerevisiae deletion strains, locus YER110C, active compounds read low",0.861 (active)
same,normalized growth,"S. cerevisiae deletion strains, locus YER155C, strain BEM2, active compounds read low",0.796 (active)
same,normalized growth,"S. cerevisiae deletion strains, locus YER167W, strain BCK2, active compounds read low",0.294 (active)
same,normalized growth,"S. cerevisiae deletion strains, locus YGL078C, strain dbp3, active compounds read low",0.378 (active)
same,normalized growth,"S. cerevisiae deletion strains, locus YGL086W, strain mad1, active compounds read low",0.331 (active)
same,normalized growth,"S. cerevisiae deletion strains, locus YGL248W, strain PDE1, active compounds read low",0.282 (active)
same,normalized growth,"S. cerevisiae deletion strains, locus YGR078C, strain PAC10, active compounds read low",0.621 (active)
same,normalized growth,"S. cerevisiae deletion strains, locus YGR135W, strain pre9, active compounds read low",0.781 (active)
same,normalized growth,"S. cerevisiae deletion strains, locus YGR229C, strain SMI1, active compounds read low",0.15 (active)
same,normalized growth,"S. cerevisiae deletion strains, locus YGR252W, strain gcn5, active compounds read low",0.312 (active)
same,normalized growth,"S. cerevisiae deletion strains, locus YHR030C, strain SLT2, active compounds read low",0.142 (active)
same,normalized growth,"S. cerevisiae deletion strains, locus YHR079C, strain IRE1 (second series), active compounds read low",0.39 (active)
same,normalized growth,"S. cerevisiae deletion strains, locus YHR094C, strain hxt1, active compounds read low",0.278 (active)
same,normalized growth,"S. cerevisiae deletion strains, locus YHR129C, strain ARP1, active compounds read low",0.209 (active)
same,normalized growth,"S. cerevisiae deletion strains, locus YHR200W, strain rpn10, active compounds read low",0.691 (active)
same,normalized growth,"S. cerevisiae deletion strains, locus YIL066C, strain RNR3, active compounds read low",0.385 (active)
same,normalized growth,"S. cerevisiae deletion strains, locus YIL073C, strain SPO22, active compounds read low",0.127 (active)
same,normalized growth,"S. cerevisiae deletion strains, locus YIL125W, strain kgd1, active compounds read low",0.12 (active)
same,normalized growth,"S. cerevisiae deletion strains, locus YIR030C, strain dcg1, active compounds read low",0.461 (active)
same,normalized growth,"S. cerevisiae deletion strains, locus YJL095W, strain BCK1, active compounds read low",0.232 (active)
same,normalized growth,"S. cerevisiae deletion strains, locus YJL134W, strain LCB3, active compounds read low",0.244 (active)
same,normalized growth,"S. cerevisiae deletion strains, locus YJL168C, strain set2, active compounds read low",0.448 (active)
same,normalized growth,"S. cerevisiae deletion strains, locus YJL187C, strain SWE1 (second series), active compounds read low",0.287 (active)
same,normalized growth,"S. cerevisiae deletion strains, locus YJR043C, strain POL32, active compounds read low",0.552 (active)
same,normalized growth,"S. cerevisiae deletion strains, locus YJR075W, strain HOC1, active compounds read low",0.6 (active)
same,normalized growth,"S. cerevisiae deletion strains, locus YKL009W, strain mrt4, active compounds read low",0.874 (active)
same,normalized growth,"S. cerevisiae deletion strains, locus YKL068W, active compounds read low",0.257 (active)
same,normalized growth,"S. cerevisiae deletion strains, locus YKL085W, strain MDH1 (second series), active compounds read low",0.164 (active)
same,normalized growth,"S. cerevisiae deletion strains, locus YKL085W, strain MDH1, active compounds read low",0.164 (active)
same,normalized growth,"S. cerevisiae deletion strains, locus YKL190W, strain CNB1, active compounds read low",0.295 (active)
same,normalized growth,"S. cerevisiae deletion strains, locus YKR001C, strain vps1, active compounds read low",0.0696 (active)
same,normalized growth,"S. cerevisiae deletion strains, locus YLR039C, strain RIC1, active compounds read low",0.115 (active)
same,normalized growth,"S. cerevisiae deletion strains, locus YLR058C, strain SHM2, active compounds read low",0.432 (active)
same,normalized growth,"S. cerevisiae deletion strains, locus YLR102C, strain apc9, active compounds read low",0.431 (active)
same,normalized growth,"S. cerevisiae deletion strains, locus YLR262C, strain YPT6, active compounds read low",0.125 (active)
same,normalized growth,"S. cerevisiae deletion strains, locus YLR268W, strain sec22, active compounds read low",0.291 (active)
same,normalized growth,"S. cerevisiae deletion strains, locus YLR330W, strain CHS5, active compounds read low",0.237 (active)
same,normalized growth,"S. cerevisiae deletion strains, locus YLR342W, strain FKS1 (second series), active compounds read low",0.2 (active)
same,normalized growth,"S. cerevisiae deletion strains, locus YLR371W, strain rom2, active compounds read low",0.147 (active)
same,normalized growth,"S. cerevisiae deletion strains, locus YLR418C, strain cdc73, active compounds read low",0.162 (active)
same,normalized growth,"S. cerevisiae deletion strains, locus YML016C, strain PPZ1, active compounds read low",0.402 (active)
same,normalized growth,"S. cerevisiae deletion strains, locus YML032C, strain rad52, active compounds read low",0.586 (active)
same,normalized growth,"S. cerevisiae deletion strains, locus YML124C, strain tub3, active compounds read low",0.385 (active)
same,normalized growth,"S. cerevisiae deletion strains, locus YMR078C, strain ctf18, active compounds read low",0.857 (active)
same,normalized growth,"S. cerevisiae deletion strains, locus YMR223W, strain ubp8, active compounds read low",0.465 (active)
same,normalized growth,"S. cerevisiae deletion strains, locus YMR263W, strain SAP30, active compounds read low",0.763 (active)
same,normalized growth,"S. cerevisiae deletion strains, locus YMR307W, strain GAS1, active compounds read low",0.129 (active)
same,normalized growth,"S. cerevisiae deletion strains, locus YNL067W, strain RPL9B, active compounds read low",0.629 (active)
same,normalized growth,"S. cerevisiae deletion strains, locus YNL128W, strain TEP1, active compounds read low",0.377 (active)
same,normalized growth,"S. cerevisiae deletion strains, locus YNL153C, strain GIM3, active compounds read low",0.31 (active)
same,normalized growth,"S. cerevisiae deletion strains, locus YNL233W, strain BNI4, active compounds read low",0.2 (active)
same,normalized growth,"S. cerevisiae deletion strains, locus YNL250W, strain rad50, active compounds read low",0.262 (active)
same,normalized growth,"S. cerevisiae deletion strains, locus YNL271C, strain bni1, active compounds read low",0.119 (active)
same,normalized growth,"S. cerevisiae deletion strains, locus YNL298W, strain CLA4, active compounds read low",0.111 (active)
same,normalized growth,"S. cerevisiae deletion strains, locus YNL307C, strain MCK1, active compounds read low",0.229 (active)
same,normalized growth,"S. cerevisiae deletion strains, locus YNL322C, strain KRE1, active compounds read low",0.262 (active)
same,normalized growth,"S. cerevisiae deletion strains, locus YNR052C, strain pop2, active compounds read low",0.241 (active)
same,normalized growth,"S. cerevisiae deletion strains, locus YOL006C, strain TOP1, active compounds read low",0.107 (active)
same,normalized growth,"S. cerevisiae deletion strains, locus YOL012C, strain htz1",0.22
same,normalized growth,"S. cerevisiae deletion strains, locus YOL147C, strain pex11, active compounds read low",0.338 (active)
same,normalized growth,"S. cerevisiae deletion strains, locus YOR061W, strain CKA2, active compounds read low",0.0978 (active)
same,normalized growth,"S. cerevisiae deletion strains, locus YOR069W, strain VPS5, active compounds read low",0.14 (active)
same,normalized growth,"S. cerevisiae deletion strains, locus YOR136W, strain idh2, active compounds read low",0.248 (active)
same,normalized growth,"S. cerevisiae deletion strains, locus YOR144C, strain elg1, active compounds read low",0.425 (active)
same,normalized growth,"S. cerevisiae deletion strains, locus YOR184W, strain ser1, active compounds read low",0.335 (active)
same,normalized growth,"S. cerevisiae deletion strains, locus YOR316C, strain cot1, active compounds read low",0.377 (active)
same,normalized growth,"S. cerevisiae deletion strains, locus YPL055C, strain LGE1, active compounds read low",0.174 (active)
same,normalized growth,"S. cerevisiae deletion strains, locus YPL241C, strain CIN2, active compounds read low",0.648 (active)
same,normalized growth,"S. cerevisiae deletion strains, locus YPR119W, strain clb2, active compounds read low",0.623 (active)
same,normalized growth,"S. cerevisiae deletion strains, locus YPR141C, strain kar3, active compounds read low",0.383 (active)
same,normalized growth,"S. cerevisiae deletion strains, locus YPR163C, strain tif3, active compounds read low",0.134 (active)
same,normalized growth,"S. cerevisiae deletion strains, locus YPR167C, strain met16, active compounds read low",0.427 (active)
same,normalized growth,"S. cerevisiae deletion strains, strain wtn01, active compounds read low",0.245 (active)
same,normalized growth,"S. cerevisiae strains, strain wild type, active compounds read low",0.27 (active)
